TRb SRC2 PPI – qHTS for Inhibitors of the Interaction of Thyroid Hormone Receptor and Steroid Receptor Coregulator 2; TRbeta-SRC2 peptide binding, fluorescence polarization; receptor liganded with 1 µM T3; Potency, µM (series often up to 106 µM), hits mostly inhibitors; 280,000 compounds, 0.065% hits; AID 1469, 2008; further: nearly all actives have a fitted effect of over 50% in size
Target sequence (P10828 whole entry, looked up): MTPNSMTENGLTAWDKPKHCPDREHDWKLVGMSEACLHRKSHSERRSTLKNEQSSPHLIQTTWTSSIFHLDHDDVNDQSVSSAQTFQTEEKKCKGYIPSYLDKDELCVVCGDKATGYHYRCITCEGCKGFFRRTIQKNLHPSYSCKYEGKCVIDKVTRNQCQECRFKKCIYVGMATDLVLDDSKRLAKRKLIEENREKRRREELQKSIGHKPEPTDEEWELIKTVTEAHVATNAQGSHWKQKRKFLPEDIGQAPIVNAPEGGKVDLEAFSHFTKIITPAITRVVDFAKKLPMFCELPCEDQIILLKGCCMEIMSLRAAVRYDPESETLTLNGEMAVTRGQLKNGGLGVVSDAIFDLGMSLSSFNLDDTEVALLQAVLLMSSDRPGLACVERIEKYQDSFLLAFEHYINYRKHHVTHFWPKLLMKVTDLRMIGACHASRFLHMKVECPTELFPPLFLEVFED
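Human TRb ligand-binding domain (0.6 uM) is mixed with 20 nM Texas Red SRC2 peptide and 1 uM T3; after compound addition and 5 hr at ambient temperature, polarization is measured and normalized to unbound and bound controls.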
TR SRC2 fluor cs – Total Fluorescence Counterscreen for Inhibitors of the Interaction of Thyroid Hormone Receptor and Steroid Receptor Coregulator 2. Potency, µM (titrated, usually from 106 µM). 280,000 compounds, 0.29% hits. TRb/SRC2 Texas Red total fluorescence interference. AID 1479, 2009; active means well fitted curve in either direction with a large enough effect; inconclusive means small, poorly fitted or top-dose-only effect
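Human TRβ ligand-binding domain (0.6 uM) and Texas Red SRC2 peptide (20 nM) in Tris buffer with 1 uM T3 and 5% DMSO were incubated with pinned compound for 5 hr at ambient temperature. Total fluorescence was computed as S + 2P (555/632 nm).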
Tau fluor counter – Counterscreen qHTS for Inhibitors of Tau Fibril Formation, Fluorescence Polarization. tau K18 P301L Alexa594 fluorescence, heparin fibrillization. Potency, µM (titrated, usually from 57.7 µM). 280,000 compounds, 0.93% hits. AID 1463, 2008; further: nearly all actives have a fitted effect of over 55% in size
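Human tau K18 P301L (15 uM unlabeled, 0.24 uM Alexa 594-labeled) in 100 mM sodium acetate pH 7 with 20 uM heparin, 6 hr at 37 C. ThT 30 uM added, 1 hr ambient; Alexa 594 FP and total fluorescence read at 555/632 nm.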
Tau FP inhib – qHTS for Inhibitors of Tau Fibril Formation, Fluorescence Polarization; Microtubule-associated protein tau (Homo sapiens), P10636; K18 P301L tau heparin fibrillization, Alexa594 FP, 6 h; Potency, µM (highest dose often 57.7 µM), most hits filed as inhibitors; 280,000 compounds, 0.39% hits; AID 1468, 2008; further: nearly all actives have a fitted effect of over 55% in size
Target sequence (P10636 561-689 P618L limits assumed): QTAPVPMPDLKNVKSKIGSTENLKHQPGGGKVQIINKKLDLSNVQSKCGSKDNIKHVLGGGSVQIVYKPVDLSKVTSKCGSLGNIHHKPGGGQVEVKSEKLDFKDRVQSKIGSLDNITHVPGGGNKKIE
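Quantitative HTS format: compounds meet 15 uM recombinant K18 P301L tau and Alexa 594-tau tracer in 100 mM sodium acetate pH 7; 20 uM heparin triggers fibrillization at 37 C over 6 hr; FP gives the signal.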
Tau fibril ThT – qHTS for Inhibitors of Tau Fibril Formation, Thioflavin T Binding; recombinant tau K18 P301L (four-repeat tau fragment), heparin-induced fibrillization, ThT fluorescence; Potency, µM (doses to about 57.4 µM), actives largely listed as inhibitors; AID 1460, 2008; Microtubule-associated protein tau (Homo sapiens), P10636; 270,000 compounds, 2.1% hits; further: nearly all actives have a fitted effect of over 55% in size
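K18 P301L tau (15 uM + 0.24 uM Alexa 594-tagged), heparin 20 uM, NaOAc pH 7, 6 h 37 C; ThT 30 uM, 1 h RT, ex 450/em 510 nm.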
RGS12 GoLoco inh – qHTS Assay for Inhibitors of RGS12 GoLoco Motif Activity (Red Fluorophore); Gai1:RGS12 GoLoco peptide FP, rhodamine, 10 min; Potency, µM (highest dose often 61.6 µM), actives largely listed as inhibitors; 230,000 compounds, 0.44% hits; AID 880, 2007; active means well fitted inhibition curve with a large enough effect, not every such curve was filed as active; inactive means no such curve, though single readings can be large or run the other way; further: nearly all actives have a fitted effect of over 30% in size
Large screens that a line does not name were inactive; ! = not confirmed by another sample; [ ] = dose if it differs, or a comment. Most compounds without a hit are left out; they make up all but 3.2% or so of the library. Unless noted, the call rests on the fitted dose curve; in most records, active means well fitted curve in the direction sought with a large enough effect; inconclusive means small, poorly fitted or top-dose-only effect, or another doubt; inactive means no such curve, though single readings can be large; an effect the other way counts as inactive or inconclusive.

O=Cc1cn(CC(O)CN2CCCCC2)c2ccccc12 (configuration not stated)	none
O=C(O)c1ccc2c(c1)C(=O)N([C@H](Cc1c3ccccc3cc3ccccc13)C(=O)O)C2=O	none (no result: Tau fluor counter, Tau FP inhib, Tau fibril ThT, RGS12 GoLoco inh)
Cc1oc(-c2ccccc2)cc1C(=O)Nc1cccc(/C=C\C(=O)O)c1	none
CO[C@H]1COC(=O)CCC[C@H](C)[C@H](OC)COC(=O)C/C=C\[C@@H]1C	none (no result: RGS12 GoLoco inh)
Cc1ccc(S(C)(=O)=O)cc1S(=O)(=O)Nc1cccc(Cl)c1	none
COc1ccccc1-n1c(SCC(=O)c2ccc(O)cc2O)nc2cc([N+](=O)[O-])ccc21	Tau fluor counter 10µM[quencher], Tau FP inhib inconclusive
CCc1ccc2c(O)c3c(cc2c1C(=O)OC)C(=O)c1c(O)ccc(O)c1C3=O	Tau fluor counter inconclusive, Tau FP inhib inconclusive, Tau fibril ThT 3.2µM
C=CCNC(=S)Nc1ccc(C)c(S(=O)(=O)N2CCCCC2)c1	none
CC(=O)/C(N=Nc1ccc2c(c1)OCCO2)=C(\C)O	Tau fibril ThT 10µM
CCOc1ccc(N=Nc2c(=O)[nH]n3c(C)cc(C)nc23)cc1	Tau fibril ThT 12.6µM
COc1ccc(/C=C2\SC(=O)N(CC(=O)Nc3cccnc3)C2=O)cc1OC	none
Cc1oc(-c2ccccc2Cl)nc1CS(=O)(=O)CC(=O)NC(C)CCc1ccccc1 (configuration not stated)	Tau fibril ThT inconclusive (no result: RGS12 GoLoco inh)
CC(=O)c1cc(-c2ccccc2)[nH]c1N1CCOCC1	Tau FP inhib inconclusive, Tau fibril ThT 31.6µM
Cc1cc(N2CCN(C)CC2)nc2ccc(NC(=O)Nc3ccccc3)cc12	Tau fluor counter 17.8µM[quencher], Tau FP inhib inconclusive, Tau fibril ThT inconclusive (no result: RGS12 GoLoco inh)
CN(CC(=O)Nc1cccc(Cl)c1)S(=O)(=O)c1ccc2[nH]c3c(c2c1)CCCC3	Tau fluor counter 14µM[quencher] (no result: RGS12 GoLoco inh)
NCCO/C=C/[C@H](N)C(=O)O	none (no result: Tau fluor counter, Tau FP inhib, Tau fibril ThT)
COc1ccc(S(=O)(=O)n2nc(-c3ccc(Cl)cc3)cc2N)cc1OC	Tau fluor counter 15.8µM[quencher]
Cc1onc(-c2ccccc2)c1C(=O)NC(=S)Nc1sc2c(c1C#N)CCCC2	Tau FP inhib inconclusive, Tau fibril ThT 28µM
O=C(Nc1ccc([N+](=O)[O-])cc1)Nc1ccc2c(c1)OCCO2	Tau fluor counter 8.91µM[quencher], Tau FP inhib inconclusive, Tau fibril ThT inconclusive
CCOc1ccc(/C=N/N(C)c2ccccc2)cc1OC	Tau fluor counter inconclusive, Tau FP inhib inconclusive, Tau fibril ThT 7.94µM
Oc1ccccc1/C=N/NC(=S)NC1CC2C=CC1C2 (configuration not stated)	Tau fluor counter inconclusive
Cc1cc(N2CCN(C)CC2)nc2ccc(NC(=O)Nc3ccc(F)cc3F)cc12	Tau fluor counter 15.8µM[quencher], Tau FP inhib inconclusive, Tau fibril ThT inconclusive (no result: RGS12 GoLoco inh)
COc1ccc(CNc2ncnc3c2nc2n3CCCC2)cc1	TR SRC2 fluor cs 18µM[quencher] (no result: RGS12 GoLoco inh)
Cc1cccc(CSc2nc3c(cc2C#N)CCC3)c1	none
CC(=O)c1cc(NC(=O)c2cccc(C(F)(F)F)c2)c(=O)oc1C	Tau FP inhib 35µM, Tau fibril ThT 25µM
COC(=O)c1ccc(Nc2ncnc3c2nc2n3CCCC2)cc1	TR SRC2 fluor cs 18µM[quencher] (no result: RGS12 GoLoco inh)
CC[C@@H](c1ccc2cc(O)ccc2c1)C(C)(C)C(=O)O	none (no result: TRb SRC2 PPI, TR SRC2 fluor cs, Tau fluor counter, Tau FP inhib, Tau fibril ThT)
N#Cc1cc2c(nc1SCc1nc3ccccc3[nH]1)CCC2	Tau fluor counter inconclusive, Tau fibril ThT 6.31µM

Bioassay records: PubChem, National Center for Advancing Translational Sciences (NCATS)
